From PubChem BioAssay (NCATS)
Results filed as inconclusive are left out. Activity calls are given as the source filed them. Calls follow the shape of the dose curve; as a rule, active = well fitted inhibition curve with a large enough effect; inconclusive = small, poorly fitted or top-dose-only effect; inactive = flat fitted curve, though single readings scatter.

Experiments:
[1] = system: CRL-7250; experiment: Cytotoxic Profiling of Annotated Libraries Using Quantitative High-Throughput Screening (AID 1296008); conditions: Five cell lines viability, CellTiter-Glo ATP luminescence, 48-72 h; max response: stronger effect = lower value; as to max response: % is scaled to controls: 0 for no effect and ±100 for the full control effect
How it was run: (§1)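 Cytotoxicity was measured as CellTiter-Glo ATP luminescence, read after 10 min at room temperature. Compound treatment of the cells lasted 48 or 72 hr at 37 degrees Celsius in a qHTS format.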

[2] = system: HEK293; experiment: as above; conditions: Five cell lines viability, CellTiter-Glo ATP luminescence, 48-72 h; max response: stronger effect = lower value
How it was run: as §1

[3] = system: HaCat; experiment: as above; conditions: Five cell lines viability, CellTiter-Glo ATP luminescence, 48-72 h; max response: stronger effect = lower value
How it was run: as §1

[4] = system: KB-3-1; experiment: as above; conditions: Five cell lines viability, CellTiter-Glo ATP luminescence, 48-72 h; max response: stronger effect = lower value
How it was run: as §1

[5] = system: NIH3T3; experiment: as above; conditions: Five cell lines viability, CellTiter-Glo ATP luminescence, 48-72 h; max response: stronger effect = lower value
How it was run: as §1

[6] = system: HACAT; experiment: qHTS assay to identify novel small-molecules to repurpose for Merkel cell carcinoma treatment (AID 1296009); conditions: MCC and control cell lines, CellTiter-Glo viability, 72 h; at 44.8 µM (top of the series) unless noted
How it was run: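 72 hr, 37 degree celsius; NPC 8-pt / MIPE 11-pt dose response; compound pinned in DMSO; CellTiter-Glo, 10 min RT, luminescence; normalized to no-cell and DMSO controls.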

Measured: max response
Also: nearly all actives have a fitted effect of over 60% in size.

OC[C@H]1O[C@@H](O[C@H]2[C@H](O)[C@@H](CO)O[C@@H](OCc3ccccc3)[C@@H]2O[C@@H]2OC[C@](O)(CO)[C@H]2O)[C@H](O)[C@@H](O)[C@@H]1O
inactive: [1] -8.44% | [2] -1.87% | [3] | [4] 7.58% | [5] 1.27% | [6] inactive [at 17.4 µM]

C/C(=C\CCC1(C)C2CC3C(C2)C31C)C(=O)O (stereo not given)
inactive: [1] | [2] -2.35% | [3] | [4] | [5] | [6]

CC1(C)C2CC[C@@]34CC(CC[C@H]3[C@]2(C)CC[C@@H]1O[C@@H]1O[C@H](CO)[C@@H](O)[C@H](O)[C@H]1O)[C@](C)(O)C4 (stereo not given in full)
inactive: [1] -8.76% | [2] 0.264% | [3] | [4] 8.52% | [5] | [6] inactive [at 17.4 µM]

C=C1C(=O)O[C@@H]2C[C@]3(C)[C@@H](CCC(C)=O)[C@@H]3C[C@H]12
inactive: [1] 4.44% | [2] -12.9% | [3] | [4] 2.7% | [5] | [6]

CNc1nc(C)nc(N[C@H]2CCC[C@@H](C(=O)NCc3ccc(C#N)cc3C(F)(F)F)C2)n1
inactive: [1] | [2] -15.3% | [3] | [4] -5.41% | [5] | [6]

COc1cc(Nc2nc3ccccc3nc2NS(=O)(=O)c2cccc(NC(=O)c3ccc(C)c(OC)c3)c2)cc(OC)c1
inactive: [1] -4.07% | [2] -14.5% | [3] | [4] -12.1% | [5] | [6]

CCc1cc(CC[C@]2(C3CCCC3)CC(O)=C(Cc3nc4nc(C)cc(C)n4n3)C(=O)O2)cc(CC)n1
inactive: [1] | [2] 0.838% | [3] | [4] -0.912% | [5] -7.94% | [6]

COC(=O)C(CC1CCCC1)c1ccc(S(C)(=O)=O)cc1 (stereo not given)
inactive: [1] | [2] 0.176% | [3] | [4] | [5] 2.5% | [6]

COc1ccc(C2COc3cc(O)ccc3C2)c(O)c1OC (stereo not given)
inactive: [1] | [2] -9.14% | [3] | [4] 1.88% | [5] -7.34% | [6]

CCN(CCN(C)C)C(=O)CNCc1cc(C(N)=O)ccn1
inactive: [1] | [2] 1.94% | [3] | [4] 7.84% | [5] | [6]
